Bioassay records as filed in PubChem BioAssay.
MITF act – activators of MITF-driven TRPM1 promoter reporter, primary screen, cell-based, SK-MEL-5, luciferase, single point; SK-MEL-5 TRPM1-promoter luciferase, 24 h; % of positive control, neutral wells = 0; activation, % at 12.5 µM; 300,000 compounds, 0.75% hits; AID 588334, 2011;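 active means mean activation of at least 80% with every replicate also reaching 80%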;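 further: 0% = neutral control wells and 100% = parthenolide positive control wells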
Wnt act – Wnt/beta-catenin pathway activators, primary screen, cell-based, plate reader, single point; Wnt/beta-catenin reporter cell assay, activator; activation, % at 9.35 µM; 300,000 compounds, 1.2% hits; in the data active means activation above about 30%, passing the limit was not always enough;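 further: 0% = neutral control wells and 100% = positive control wells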
esBAF inh – Bmi1 luciferase reporter increase in mESCs, primary screen, esBAF inhibitor project, mouse ES cells, Bmi1 luciferase knock-in, single point; 24 h; 100% = twice the neutral-well signal; 350,000 compounds, 2% hits; AID 602393, 2012; reporter increase, % at 12.5 µM; in the data active means activation above about 40%;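 further: 0% = median of the plate's neutral control wells and 100% = double that signal; a rise in the Bmi1 reporter signal indicates esBAF inhibition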
Rtt109 HAT inh – inhibitors of C. albicans Rtt109/Vps75 HAT, primary screen, biochemical, ThioGlo CoA-SH fluorescence, plate reader; Histone acetyltransferase RTT109 (Candida albicans (strain SC5314 / ATCC MYA-2876)), …; purified Rtt109/Vps75, 4 h; inhibition, % at 34.9 µM; 330,000 compounds, 0.16% hits;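 active means inhibition of at least 50% in every replicate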
Target sequence (Q5AAJ8 whole entry, looked up): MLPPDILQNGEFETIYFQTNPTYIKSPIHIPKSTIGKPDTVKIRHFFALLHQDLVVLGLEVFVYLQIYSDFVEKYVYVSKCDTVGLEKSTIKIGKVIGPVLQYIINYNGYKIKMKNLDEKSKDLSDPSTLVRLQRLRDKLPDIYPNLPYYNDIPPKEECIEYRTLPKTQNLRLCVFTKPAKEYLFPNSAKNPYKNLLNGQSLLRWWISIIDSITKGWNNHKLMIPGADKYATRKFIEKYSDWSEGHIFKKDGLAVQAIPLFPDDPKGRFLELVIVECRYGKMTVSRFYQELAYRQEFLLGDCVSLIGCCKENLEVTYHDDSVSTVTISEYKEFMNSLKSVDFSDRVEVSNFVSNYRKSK
C2C12 statin – suppressors of statin myotoxicity in C2C12 myotubes, primary screen, cell-based, single point, plate reader | C2C12 myotubes + simvastatin, ATP luminescence, 48 h; scaled: DMSO 0, geranylgeraniol control 100 | rescue of ATP level, % at 7.49 µM | 330,000 compounds, 0.78% hits;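 active means mean ATP rescue above about 67%, or every replicate alone reaching that limit, limit read from the data, passing the limit was not always enough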;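 further: myotubes were challenged with 10 µM simvastatin during compound exposure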
Ring1 derepress – Ring1 mRNA increase in mouse ESCs, confirmation, esBAF inhibitor project, cell-based, mouse ESC, RT-qPCR, cherry-pick; shares compounds with esBAF inh; mouse ESC E14, Ring1 mRNA RT-qPCR fold change; fold change at 33 µM; 550 tested, under 10 active; AID 743176, 2013;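 active means Ring1 gene expression raised more than 2-fold over untreated cells in both replicates at either tested dose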;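 further: Ring1 transcript normalised to actin housekeeping signal by TaqMan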
Fgf4 repress – Fgf4 mRNA decrease in mouse ESCs, confirmation, esBAF inhibitor project, cell-based, mouse ESC, RT-qPCR, cherry-pick | mouse ESC E14, Fgf4 mRNA qPCR fold change; stronger effect = lower value | shares compounds with esBAF inh | AID 743177, 2013 | 550 compounds, 4% hits | Fgf4 expression fold change at 33 µM;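 active means Fgf4 expression under 0.8 fold of control in both repeat measurements at one or both tested doses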;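 further: Fgf4 transcript normalised to actin in duplex TaqMan qPCR; cells exposed to compound for 24 h before lysis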
Bmi1 derepress – esBAF inhibition via Bmi1 de-repression, confirmation, cell-based, RT-qPCR, mouse ESC, single point, cherry-pick; 550 tested, under 10 active; shares compounds with esBAF inh; mouse ESE14 ES cells, Bmi1 mRNA qPCR fold; stronger effect = higher value; fold change at 33 µM;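 active means Bmi1 expression fold change above 6 at either tested concentration, seen in replicate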
A549 tox SP – A549 cell cytotoxicity, cytotoxicity control, plate reader, single point, cherry-pick | shares compounds with esBAF inh | cell viability change % (negative = cytotoxic), % at 25 µM, hits read low | 550 tested, under 10 active; call rule not given here
HepG2 tox SP – HepG2 cell cytotoxicity, cytotoxicity control, plate reader, single point, cherry-pick; shares compounds with esBAF inh; stronger effect = lower value; activity change, negative = inhibition, % at 25 µM; 550 compounds, 4% hits; in the data active means activity change below about -50%
HEK293 tox SP – HEK293 cell cytotoxicity, cytotoxicity control, plate reader, single point, cherry-pick | shares compounds with esBAF inh | activity change, negative = inhibition, % at 25 µM, hits read low | 550 compounds, 3% hits; in the data active means activity change below about -38%, passing the limit was not always enough
The depositor's hits bear a star. Rows were chosen to be rich in hits. Some 3.1% of all compounds tested hit in one or more screens of this group.

Screening Cc1cccnc1Nc1nc(-c2ccc(O)cc2O)cs1 returned MITF act 50, Wnt act 10, esBAF inh 31 and Rtt109 HAT inh 2.
Screening CC(C)N1CC2(CC(c3ccccc3F)=NO2)CN1C(=O)c1ccc(C(C)(C)C)cc1 (stereo not given) returned Wnt act -1, esBAF inh 75*, C2C12 statin 2, Ring1 derepress 0.92, Fgf4 repress 0.89, Bmi1 derepress 1.7, A549 tox SP -6, HepG2 tox SP -1 and HEK293 tox SP -9.
`Cn1ccc2c(-c3ccc(C(=O)O)cc3)cc3c(c21)C1CCC3C1` (stereo not given) gave Wnt act -8, esBAF inh 66*, C2C12 statin -5, Ring1 derepress 1.4, Fgf4 repress 0.96, Bmi1 derepress 1.5, A549 tox SP -7, HepG2 tox SP -13 and HEK293 tox SP 1.
Cc1nc(NC(=O)c2ccc(Br)o2)ccc1Br was read as MITF act 21, Wnt act 0 and Rtt109 HAT inh 7.
Cc1ccc(NC(=S)NNC(=S)Nc2ccc(C)cc2)cc1 was read as MITF act 5, Wnt act 12, Rtt109 HAT inh -3 and C2C12 statin -28.
`C/C=C/c1ccc([C@H]2[C@@H](CNC(=O)c3ccncc3)N(C(C)=O)[C@H]2CO)cc1` gave esBAF inh -2 and C2C12 statin -4.
C/C=C/c1ccc2c(c1)O[C@@H](CN(C)Cc1ccncc1)[C@H](C)CN([C@H](C)CO)S2(=O)=O was read as esBAF inh 1 and C2C12 statin -36.
For CN(CC(=O)Nc1ccccc1Br)C(=O)c1cc2c(s1)CCCCC2 the results were MITF act inconclusive, Wnt act 43*, esBAF inh 67*, Rtt109 HAT inh 2, C2C12 statin -3, Ring1 derepress 0.9, Fgf4 repress 0.82, Bmi1 derepress 1.7, A549 tox SP -2, HepG2 tox SP -29 and HEK293 tox SP -21.
`COc1ccccc1NC(=O)Cn1nnc(-c2ccccc2NC(=O)c2cc3ccccc3oc2=O)n1` gave MITF act 38, Wnt act 4, esBAF inh 66*, Rtt109 HAT inh -1, C2C12 statin 15, Ring1 derepress 1.1, Fgf4 repress 0.87, Bmi1 derepress 1.5, A549 tox SP -7, HepG2 tox SP -3 and HEK293 tox SP -13.
COc1cc2c(cc1OC)C(=Cc1ccc(N(C)C)cc1)C=C2 was read as MITF act 61, Wnt act -2, esBAF inh 67*, Rtt109 HAT inh 4, C2C12 statin 5, Ring1 derepress 0.93, Fgf4 repress 0.96, Bmi1 derepress 1.8, A549 tox SP -7, HepG2 tox SP -8 and HEK293 tox SP 1.
`c1ccc(-c2noc(CC3CCCCC3)n2)cc1` gave MITF act inconclusive, Wnt act 10, esBAF inh 58*, Rtt109 HAT inh 3, C2C12 statin 5, Ring1 derepress 1.2, Fgf4 repress 1.2, Bmi1 derepress 1.1, A549 tox SP -6, HepG2 tox SP -21 and HEK293 tox SP -5.
O=C1C(Cl)=C(NCCCN2CCOCC2)C(=O)N1CCc1ccccc1 was read as MITF act 0, esBAF inh 0, Rtt109 HAT inh 1 and C2C12 statin -29.
`N#Cc1ccc(Nc2nc(-c3ccccc3)cs2)cc1` gave Wnt act 26, esBAF inh 74*, C2C12 statin -18, Ring1 derepress 1.6, Fgf4 repress 0.81, Bmi1 derepress 2.4, A549 tox SP 7, HepG2 tox SP -10 and HEK293 tox SP -9.
`c1cncc(-c2nc(-c3cccs3)cs2)c1` gave MITF act 22, Wnt act 0, esBAF inh 22 and Rtt109 HAT inh 1.
C[C@H]1CN([C@@H](C)CO)S(=O)(=O)c2ccc(C#Cc3cccc(F)c3)cc2O[C@H]1CN(C)S(=O)(=O)c1ccccc1F was read as esBAF inh 4 and C2C12 statin 21.
Screening CCC(=O)Nc1cccc(-c2nnc(-c3ccccc3)o2)c1 returned MITF act 100*, Wnt act 1, esBAF inh 74*, Rtt109 HAT inh -4, C2C12 statin -6, Ring1 derepress 1.2, Fgf4 repress 1.1, Bmi1 derepress 1.2, A549 tox SP -11, HepG2 tox SP 15 and HEK293 tox SP -1.
`O=C(NC1CCCCC1)c1n[nH]c2c1CC(c1ccccc1)CC2` (stereo not given) gave MITF act 61, Wnt act 26, esBAF inh 70*, Rtt109 HAT inh 6, C2C12 statin 4, Ring1 derepress 1.2, Fgf4 repress 0.9, Bmi1 derepress 1.5, A549 tox SP -5, HepG2 tox SP -6 and HEK293 tox SP 3.
`COC(=O)C1CCc2c(ccc3c2CCCC3)C1=O` (stereo not given) gave MITF act 101*, Wnt act -4, esBAF inh 60*, Rtt109 HAT inh 25, C2C12 statin 4, Ring1 derepress 1.1, Fgf4 repress 0.96, Bmi1 derepress 1.3, A549 tox SP -13, HepG2 tox SP 2 and HEK293 tox SP -14.
